We go through eight sequences from article PMC7862700, “An all-to-all approach to the identification of sequence-specific readers for epigenetic DNA modifications on cytosine”.

Holding throughout (test): DAPPL (digital affinity profiling via proximity ligation, sequencing); 10 mM Tris-HCl pH 7.5, 50 mM NaCl, 1 mM DTT, 4% glycerol, room temperature, 30 min; GST-TFs on glutathione beads, 16-mer random dsDNA library, 0.1% formaldehyde crosslink after washing; high values mean tight binding
Conditions in all cases: protein: recombinant; tags: N-terminal GST; dsDNA, one strand shown

One assay has as its target T1, ERF (Homo sapiens, UniProt P50548 1-548).
T1 sequence: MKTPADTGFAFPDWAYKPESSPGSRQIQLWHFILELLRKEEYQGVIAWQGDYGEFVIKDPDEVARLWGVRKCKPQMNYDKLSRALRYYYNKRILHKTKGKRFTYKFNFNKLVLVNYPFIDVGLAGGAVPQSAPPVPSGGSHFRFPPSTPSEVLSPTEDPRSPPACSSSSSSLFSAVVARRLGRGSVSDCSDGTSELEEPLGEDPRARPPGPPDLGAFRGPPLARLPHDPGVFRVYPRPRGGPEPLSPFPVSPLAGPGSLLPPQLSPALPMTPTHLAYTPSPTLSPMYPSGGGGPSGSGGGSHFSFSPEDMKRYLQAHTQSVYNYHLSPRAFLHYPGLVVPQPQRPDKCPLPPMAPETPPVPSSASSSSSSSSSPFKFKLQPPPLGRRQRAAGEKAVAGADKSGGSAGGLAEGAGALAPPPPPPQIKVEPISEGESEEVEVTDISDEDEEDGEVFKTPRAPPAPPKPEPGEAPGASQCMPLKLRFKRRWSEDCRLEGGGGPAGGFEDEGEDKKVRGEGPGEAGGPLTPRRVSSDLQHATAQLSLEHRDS
The method in brief: (§1)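 Binding signal is each hexamer's read frequency for a factor divided by its frequency in the tag-only sample. The factors were GST-fused human transcription factors from yeast, captured on glutathione beads, DNA-barcoded and pooled with that sample. Pools were incubated with 200 nmole of a random double-stranded 16-mer DNA library in Tris/NaCl/DTT/glycerol buffer at room temperature for 30 min, then washed, crosslinked with 0.1% formaldehyde, proximity-ligated with BsaI/T4 ligase (1 h, 37 °C), PCR-amplified and sequenced on an Illumina NextSeq500.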

The next assay has as its target T2, ETV3L (Homo sapiens, UniProt Q6ZN32 1-361).
T2 sequence: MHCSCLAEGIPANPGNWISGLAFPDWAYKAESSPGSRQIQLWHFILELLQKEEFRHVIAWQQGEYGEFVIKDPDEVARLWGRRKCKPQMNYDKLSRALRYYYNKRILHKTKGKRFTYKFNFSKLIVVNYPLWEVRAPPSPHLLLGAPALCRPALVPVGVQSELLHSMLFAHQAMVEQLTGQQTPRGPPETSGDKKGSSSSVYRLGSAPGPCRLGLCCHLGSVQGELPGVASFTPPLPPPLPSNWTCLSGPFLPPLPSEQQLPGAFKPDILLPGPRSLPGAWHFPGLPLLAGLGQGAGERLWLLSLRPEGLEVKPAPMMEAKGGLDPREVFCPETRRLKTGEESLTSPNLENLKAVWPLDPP
In outline: as §1

The next assay addresses T3, ETS2 (Homo sapiens, UniProt P15036 1-469).
T3 sequence: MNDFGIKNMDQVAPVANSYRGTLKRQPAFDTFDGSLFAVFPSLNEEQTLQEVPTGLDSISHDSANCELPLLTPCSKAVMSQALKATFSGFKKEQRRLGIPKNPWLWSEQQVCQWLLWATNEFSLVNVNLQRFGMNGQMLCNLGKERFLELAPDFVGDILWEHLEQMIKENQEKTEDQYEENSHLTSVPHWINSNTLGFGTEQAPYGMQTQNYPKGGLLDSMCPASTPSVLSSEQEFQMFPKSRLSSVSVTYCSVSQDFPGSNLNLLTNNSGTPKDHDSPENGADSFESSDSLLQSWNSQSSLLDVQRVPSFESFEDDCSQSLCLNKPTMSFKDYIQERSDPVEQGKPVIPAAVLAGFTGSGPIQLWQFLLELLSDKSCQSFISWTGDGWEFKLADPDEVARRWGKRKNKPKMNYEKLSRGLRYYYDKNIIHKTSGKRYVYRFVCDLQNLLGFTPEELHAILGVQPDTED
The method in brief: as §1

In a further assay the target is T4, SPDEF (Homo sapiens, UniProt O95238 1-335).
T4 sequence: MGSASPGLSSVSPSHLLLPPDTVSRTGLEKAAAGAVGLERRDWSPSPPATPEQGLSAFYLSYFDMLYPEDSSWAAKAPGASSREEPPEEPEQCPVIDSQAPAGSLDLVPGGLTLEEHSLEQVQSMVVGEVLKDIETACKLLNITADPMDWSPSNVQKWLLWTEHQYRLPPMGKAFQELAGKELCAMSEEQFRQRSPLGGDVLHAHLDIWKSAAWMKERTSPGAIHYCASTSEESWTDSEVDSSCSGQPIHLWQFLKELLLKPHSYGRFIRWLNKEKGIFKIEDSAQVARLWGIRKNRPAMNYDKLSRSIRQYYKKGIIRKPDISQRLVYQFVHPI
The method in brief:
as §1

The next assay deals with T5, ETV7 (Homo sapiens, UniProt Q9Y603 1-341).
T5 sequence: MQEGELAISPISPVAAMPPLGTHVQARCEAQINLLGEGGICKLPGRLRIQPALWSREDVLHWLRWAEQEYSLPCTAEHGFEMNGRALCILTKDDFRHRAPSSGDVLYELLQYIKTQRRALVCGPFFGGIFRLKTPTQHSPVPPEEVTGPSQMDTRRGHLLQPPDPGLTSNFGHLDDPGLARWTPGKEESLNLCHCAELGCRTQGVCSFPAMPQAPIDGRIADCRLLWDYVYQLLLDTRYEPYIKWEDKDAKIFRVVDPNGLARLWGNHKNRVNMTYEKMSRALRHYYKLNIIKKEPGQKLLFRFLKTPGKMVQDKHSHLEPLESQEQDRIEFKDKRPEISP
In outline:
as §1

Another assay concerns the target T6, ELF5 (Homo sapiens, UniProt Q9UKW6-2 1-255).
T6 sequence: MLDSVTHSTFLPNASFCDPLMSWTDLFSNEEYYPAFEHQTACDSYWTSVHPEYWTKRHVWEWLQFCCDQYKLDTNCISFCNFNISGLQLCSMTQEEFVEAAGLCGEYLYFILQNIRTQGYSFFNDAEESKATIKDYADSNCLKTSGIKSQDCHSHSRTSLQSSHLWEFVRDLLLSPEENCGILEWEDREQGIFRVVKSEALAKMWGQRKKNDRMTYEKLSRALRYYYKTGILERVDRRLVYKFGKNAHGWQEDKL
The method in brief:
as §1

In a further assay the target is T7, ETV3 (Homo sapiens, UniProt P41162-2 1-143).
T7 sequence: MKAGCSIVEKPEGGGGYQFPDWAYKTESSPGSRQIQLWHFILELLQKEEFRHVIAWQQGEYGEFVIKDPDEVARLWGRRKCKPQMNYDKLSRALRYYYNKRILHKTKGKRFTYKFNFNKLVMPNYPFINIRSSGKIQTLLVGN
In outline: as §1

The next assay has as its target ETV6 (Homo sapiens, UniProt P41212 1-452). In outline:
as §1

Chain of ETV6 (P41212 whole entry): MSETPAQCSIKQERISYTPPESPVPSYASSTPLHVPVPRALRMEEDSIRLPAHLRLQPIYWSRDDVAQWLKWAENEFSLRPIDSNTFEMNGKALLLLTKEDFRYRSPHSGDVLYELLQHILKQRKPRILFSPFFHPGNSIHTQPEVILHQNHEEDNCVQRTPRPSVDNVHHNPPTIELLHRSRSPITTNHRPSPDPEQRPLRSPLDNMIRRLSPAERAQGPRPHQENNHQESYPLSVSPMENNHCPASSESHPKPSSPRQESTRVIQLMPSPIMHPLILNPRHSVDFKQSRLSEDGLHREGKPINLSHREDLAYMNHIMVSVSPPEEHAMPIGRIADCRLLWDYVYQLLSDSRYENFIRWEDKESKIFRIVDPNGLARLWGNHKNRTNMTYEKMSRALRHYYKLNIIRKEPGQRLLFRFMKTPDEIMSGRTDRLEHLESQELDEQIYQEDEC

Regarding GCTCCC, the binding signal is 1.29 fold enrichment (6-mer frequency, TF over GST control) with ERF; 1.27 fold enrichment (6-mer frequency, TF over GST control) with ETV3L; 1.35 fold enrichment (6-mer frequency, TF over GST control) with ETS2; 1.47 fold enrichment (6-mer frequency, TF over GST control) in the assay with SPDEF; 1.31 fold enrichment (6-mer frequency, TF over GST control) with ETV7; 1.33 fold enrichment (6-mer frequency, TF over GST control) with ELF5. The binding signal with ETV3 is 1.21 fold enrichment (6-mer frequency, TF over GST control); with ETV6, 1.25 fold enrichment (6-mer frequency, TF over GST control).

Consider CTCACA, for which the binding signal with ERF is 1.29 fold enrichment (6-mer frequency, TF over GST control); in the assay with ETV3L, 1.38 fold enrichment (6-mer frequency, TF over GST control); with ETS2 it was 1.31 fold enrichment (6-mer frequency, TF over GST control); with SPDEF it was 1.33 fold enrichment (6-mer frequency, TF over GST control); with ETV7, 1.24 fold enrichment (6-mer frequency, TF over GST control); in the assay with ELF5, 1.31 fold enrichment (6-mer frequency, TF over GST control). For the same sequence, the binding signal in the assay with ETV3 is 1.3 fold enrichment (6-mer frequency, TF over GST control); with ETV6, 1.24 fold enrichment (6-mer frequency, TF over GST control).

ATTGCG: the binding signal with ERF is 1.35 fold enrichment (6-mer frequency, TF over GST control); with ETV3L, 1.29 fold enrichment (6-mer frequency, TF over GST control); with ETS2, 1.27 fold enrichment (6-mer frequency, TF over GST control); with SPDEF, 1.09 fold enrichment (6-mer frequency, TF over GST control); in the assay with ETV7 it was 1.17 fold enrichment (6-mer frequency, TF over GST control); with ELF5, 1.21 fold enrichment (6-mer frequency, TF over GST control). The binding signal with ETV3 was 1.16 fold enrichment (6-mer frequency, TF over GST control); with ETV6 it was 1.27 fold enrichment (6-mer frequency, TF over GST control).

For the sequence TCACAC, the binding signal was 1.26 fold enrichment (6-mer frequency, TF over GST control) with ERF; 1.32 fold enrichment (6-mer frequency, TF over GST control) in the assay with ETV3L; 1.33 fold enrichment (6-mer frequency, TF over GST control) with ETS2; 1.16 fold enrichment (6-mer frequency, TF over GST control) with SPDEF; 1.27 fold enrichment (6-mer frequency, TF over GST control) with ETV7; 1.26 fold enrichment (6-mer frequency, TF over GST control) with ELF5. The binding signal with ETV3 is 1.27 fold enrichment (6-mer frequency, TF over GST control); in the assay with ETV6 it was 1.33 fold enrichment (6-mer frequency, TF over GST control).

With GTTCTA, the binding signal with ERF is 1.27 fold enrichment (6-mer frequency, TF over GST control); with ETV3L, 1.2 fold enrichment (6-mer frequency, TF over GST control); with ETS2, 1.25 fold enrichment (6-mer frequency, TF over GST control); in the assay with SPDEF, 1.19 fold enrichment (6-mer frequency, TF over GST control); with ETV7 it was 1.2 fold enrichment (6-mer frequency, TF over GST control); in the assay with ELF5, 1.23 fold enrichment (6-mer frequency, TF over GST control). The binding signal in the assay with ETV3 is 1.19 fold enrichment (6-mer frequency, TF over GST control); in the assay with ETV6, 1.24 fold enrichment (6-mer frequency, TF over GST control).

For the sequence ATCGCC, the binding signal in the assay with ERF is 1.27 fold enrichment (6-mer frequency, TF over GST control); with ETV3L, 1.32 fold enrichment (6-mer frequency, TF over GST control); in the assay with ETS2 it was 1.3 fold enrichment (6-mer frequency, TF over GST control); in the assay with SPDEF, 1.12 fold enrichment (6-mer frequency, TF over GST control); with ETV7, 1.03 fold enrichment (6-mer frequency, TF over GST control); with ELF5, 1.25 fold enrichment (6-mer frequency, TF over GST control). Moreover, the binding signal is 1.14 fold enrichment (6-mer frequency, TF over GST control) with ETV3 and 1.28 fold enrichment (6-mer frequency, TF over GST control) in the assay with ETV6.

With CTCCCC, the binding signal in the assay with ERF was 1.51 fold enrichment (6-mer frequency, TF over GST control); with ETV3L, 1.29 fold enrichment (6-mer frequency, TF over GST control); with ETS2, 1.33 fold enrichment (6-mer frequency, TF over GST control); with SPDEF, 1.28 fold enrichment (6-mer frequency, TF over GST control); with ETV7 it was 1.37 fold enrichment (6-mer frequency, TF over GST control); with ELF5, 1.33 fold enrichment (6-mer frequency, TF over GST control). The binding signal with ETV3 was 1.38 fold enrichment (6-mer frequency, TF over GST control); in the assay with ETV6, 1.36 fold enrichment (6-mer frequency, TF over GST control).

Regarding ACTGAT, the binding signal in the assay with ERF is 1.26 fold enrichment (6-mer frequency, TF over GST control); in the assay with ETV3L, 1.25 fold enrichment (6-mer frequency, TF over GST control); with ETS2, 1.28 fold enrichment (6-mer frequency, TF over GST control); in the assay with SPDEF it was 1.1 fold enrichment (6-mer frequency, TF over GST control); in the assay with ETV7, 1.13 fold enrichment (6-mer frequency, TF over GST control); with ELF5, 1.22 fold enrichment (6-mer frequency, TF over GST control). The binding signal was 1.25 fold enrichment (6-mer frequency, TF over GST control) in the assay with ETV3 and 1.2 fold enrichment (6-mer frequency, TF over GST control) in the assay with ETV6.
